Screening data: PubChem, National Center for Advancing Translational Sciences (NCATS)
Hits are enriched below; roughly 6.2% of the tested compounds scored in any of these assays.
Lassa entry inh: blocks Lassa virus binding to or entry into cells; Lassa virus pseudotype entry inhibition, cell reporter; 300,000 tested, 1.2% active; Potency, µM (series often up to 37.9 µM), inactives show top-dose activity change, negative = inhibition, most hits filed as inhibitors; AID 540256; calls by dose curve; tested in HEK293 cells; also: potency is read from the fitted curve at half-maximal effect; nearly all actives have a fitted effect of over 50% in size
HCMV inh: blocks human cytomegalovirus replication | activity change, negative = inhibition, % at 57.5 µM | 410,000 tested, 4.5% active | HFF cells, HCMV-luciferase reporter, 72 h; active compounds read low; in the data active = activity change below about -60%; inconclusive = no clear call, values can overlap the other calls; inactive = above about -39%
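Human foreskin fibroblasts infected with luciferase-reporter HCMV at MOI 1 PFU/cell, compounds at two doses. Luciferase measured 72 h post infection; normalized to buffer-only basal and Salinomycin (10uM) controls.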
Marburg entry inh: blocks Marburg virus binding to or entry into cells. AID 540276. Potency, µM (titrated, usually from 37.8 µM), for the others: top-dose activity change, negative = inhibition, actives largely listed as inhibitors. Marburg virus pseudotyped entry inhibition, cell reporter. 300,000 tested, 1.8% active; calls by dose curve; tested in HEK293 cells; also: potency is read from the fitted curve at half-maximal effect
FMDV inh: blocks foot and mouth disease virus; FMDV antiviral cell-based qHTS; Potency, µM (series often up to 57.9 µM), for inactives: at the top dose activity change, negative = inhibition, actives largely listed as inhibitors; 410,000 tested, 1.2% active; calls by dose curve; tested in HEK293T cells; also: read-out not given here; potency is read from the fitted curve at half-maximal effect; nearly all actives have a fitted effect of over 45% in size
* marks the source's active call; other numbers are inactive results; u = inconclusive; x = no result given; + = active, no number; [ ] = dose if it differs, or a comment. % is scaled to controls: 0 for no effect and ±100 for the full control effect.

SMILES | Lassa entry inh | HCMV inh | Marburg entry inh | FMDV inh
Cc1ccc(C)c(Cn2c3ccccc3c3cnn(CC(=O)NCCCc4ccccc4)c(=O)c32)c1 | 3%[46.1 µM] | -3 | u | 9%
COc1ccc(/C=C/c2cc(C(F)(F)F)[nH]c(=O)n2)cc1OC | u | -95* | 10%[46.1 µM] | u
O=C1CC(N(CCc2ccccc2)C(=S)Nc2cc(Cl)ccc2Cl)C(=O)N1c1c(Cl)cccc1Cl (configuration not stated) | u | -25 | 13µM* | 14%
O[C@H]1C[C@H](c2ccccc2)N(Cc2cccs2)C[C@@H]1n1cc(-c2ccc(F)cc2)nn1 | x | -64* | x | 0%
Cc1cccc(Cn2c(=O)n(CC3CCC(C(=O)N4CCC(C)CC4)CC3)c(=O)c3sccc32)c1 (configuration not stated) | u | -3 | x | 32µM*
CCN(CC)C(=O)n1nc(C)c(CN2C(=O)c3ccccc3C2=O)c1C | 1% | 36 | 3% | -16%
CC(C)=CCc1c2c(c3occ(-c4ccc(O)cc4)c(=O)c3c1O)C=CC(C)(C)O2 | x | -106* | x | u
COc1ccccc1/C=C/C=N/n1c(-c2ccc(C)cc2)n[nH]c1=S | 3.7µM* | 29 | u | 10%
COc1ccccc1S(=O)(=O)Cc1ccc(C(=O)N2CCN(c3ccc(C)cc3)C(C)C2)o1 (configuration not stated) | x | -19 | 6% | 32µM*
O=c1[nH]c(Cc2ccccn2)nc2scc(-c3ccccc3Cl)c12 | -1%[46.1 µM] | -83* | 8%[46.1 µM] | -23%
O=C1C2CCCN2C(c2ccc(Br)cc2)N1c1ccc(F)cc1 (configuration not stated) | x | 0 | -2% | -21%
O=C(Cn1cc([N+](=O)[O-])ccc1=O)NCc1ccc(Cl)cc1Cl | 18%[46.1 µM] | x | 15%[46.1 µM] | 2%
COCc1nnc(NC(=O)C2CC(=O)N(CCc3ccc(F)cc3)C2)s1 (configuration not stated) | 13%[46.1 µM] | 31 | -4%[46.1 µM] | 6%
CCOc1ccc(S(=O)(=O)Nc2cc(OC)ccc2OC)cc1 | u | -64* | u | -13%
O=S1(=O)N=C(Nc2nc3c(s2)CCCC3)c2ccccc21 | 7.1µM* | 55 | u | -42%
CS(=O)(=O)CCNCc1ccc(-c2ccc3ncnc(Nc4ccc(OCc5cccc(F)c5)c(Cl)c4)c3c2)o1 | x | -14 | x | x
Cc1ccc(C(=O)OCC(=O)c2cc(C)n(CC3CCCO3)c2C)cc1 (configuration not stated) | -10% | 10 | u | -13%
CC(=O)Nc1cccc(NC(=O)c2cc(-c3cccnc3)nc3ccc(Br)cc23)c1 | -12% | -28 | u | 0%
COc1cccc(/C=C2\SC(=S)N(CCCC(=O)N3CCCC3)C2=O)c1 | -24%[46.1 µM] | -112* | u | -6%
Oc1ccc(N=Nc2ccc3c(c2)OCCO3)c2ncccc12 | x | -103* | x | 4µM*
Cc1ccc(OCC(=O)Nc2ccc(OCc3cc(=O)n4ccsc4n3)cc2)cc1C | 14%[46.1 µM] | -6 | -1%[46.1 µM] | -1%
COC(=O)C1=C(C)NC(C)=C(C(=O)OC)C(N2C(=O)CCC2=O)C1 (configuration not stated) | x | -85* | x | x
COc1ncc2nc(-c3ccccc3)c(=O)n(C[C@H]3CCCO3)c2n1 | x | x | x | -10%
COc1cccc(C2/C(=C(\O)c3ccc4c(c3)OCCO4)C(=O)C(=O)N2CCCN2CCOCC2)c1OC (configuration not stated) | x | x | x | -1%
OC(c1cc(C(F)(F)F)nc2c(C(F)(F)F)cccc12)C1CCCCN1 (configuration not stated) | x | -99* | x | u
SMILES | Lassa entry inh | HCMV inh | Marburg entry inh | FMDV inh
Cn1nnnc1Sc1ncnc2scc(-c3cccs3)c12 | x | x | x | 22µM*
COc1cccc(Cn2c(=O)c(-c3ccc(Cl)cc3)nc3cnc(N4CCNCC4)nc32)c1 | x | x | x | 2%
Cn1cc(S(=O)(=O)N2CCc3ccccc32)cc1C(=O)Nc1ccc(Cl)cc1 | x | -12 | x | 28µM*
O=[N+]([O-])c1ccc(SCc2c(F)cccc2Cl)nc1 | 10%[46.1 µM] | -61* | u | -15%
Cc1ccc(NC(=O)C23CCC(C)(C(=O)[C@H]2Br)C3(C)C)cc1 (some centres not stated) | x | -62* | x | -21%
COc1cc2c(cc1OC)-c1c(OC)c(OC)cc3c1[C@H](C2)[N+](C)(C)CC3 | 0% | -74* | 24% | u
Cc1cc(C)c2nc(NNC(=O)c3ccc(S(=O)(=O)N4CCCCC4)cc3)sc2c1 | u | -96* | u | -6%
O=C(CCn1cccn1)Nc1cccc(C(F)(F)F)c1 | 3%[46.1 µM] | 0 | x | -7%
Cc1cc(C)c(NC(=O)C2CCN(c3nc4ccccc4[nH]3)CC2)c(C)c1 | 12%[46.1 µM] | + | x | 2%
CCC(c1nnnn1C(C)(C)C)N1CCN(Cc2ccccc2OC)CC1 (configuration not stated) | x | -72* | x | -8%
COc1ccc(-c2nnc(CSc3nc4ccccc4c(=O)n3CC(C)C)o2)cc1OC | -2% | -6 | -12% | u
CC(C)(C)C(=O)Nc1ccc(Sc2ccc([N+](=O)[O-])cc2)cc1 | -10% | -30 | u | u
Cc1ccccc1OCC(O)Cn1c(=N)n(Cc2ccccc2)c2ccccc21 (configuration not stated) | u | -74* | u | u
CC(=O)N(C1=C(Cl)C(=O)c2ccccc2C1=O)C1CCCCC1 | 13µM* | -103* | u | u
C/C(=N\NC(=O)c1ccc(NS(=O)(=O)c2cccs2)cc1)c1ccc(Cl)cc1 | 3% | 22 | -2% | -14%
Cc1cc(-c2cc(NC=O)c3ncc(-c4cccc(C(=O)NCCN(C)C)c4)n3c2)cc(C)c1O | x | 9 | x | -1%
COc1ccc2cc3cc(C(=O)NCc4ccc5c(c4)OCO5)oc3nc2c1 | 0.82µM* | -23 | u | 2%
Cc1ccc(NC(=O)c2noc3c2CCC3)cc1C | u | 0 | u | -8%
CCOc1ccccc1CNC(=O)CCC(=O)N1CCSc2ccccc21 | -3%[46.1 µM] | -75* | x | -11%
COc1ccc(OC)c(NC(=O)CCNS(=O)(=O)c2ccc3c(c2)oc(=O)n3C)c1 | -4%[46.1 µM] | 6 | u | -8%
O=C(Oc1ccc(Br)cc1)C1CCN(C2=NS(=O)(=O)c3ccccc32)CC1 | -4% | -3 | -6% | -12%
COc1ccc2[nH]c(=O)c(CN(Cc3cccs3)S(=O)(=O)c3c(C)ccc4nsnc34)cc2c1 | 13µM* | -103* | u | 19%
CCN(CC)c1ccc(/C=N/NC(=O)c2nnn(-c3nonc3N)c2C(C)C)c(O)c1 | u | -102* | 2.5µM* | 0%
CN1CCC(c2c[nH]c3ccc(O)cc23)CC1 | 14% | 12 | u | -22%
CCCCn1c(C)nc2cc(S(=O)(=O)N3CCOCC3)ccc21 | x | -24 | x | 0%
SMILES | Lassa entry inh | HCMV inh | Marburg entry inh | FMDV inh
CCOC(=O)C1CCCN(c2c(C(=O)c3ccccc3)cnc3ccc(F)cc23)C1 (configuration not stated) | x | -20 | u | 0%
CCC(=O)N1CCN(c2ccccc2NC(=O)COc2cc(C)ccc2C(C)C)CC1 | u | 62 | u | x
CCCCN(Cc1ccccc1)S(=O)(=O)c1cc(Br)cc2c1N(C(C)=O)C(C)C2 (configuration not stated) | u | -65* | u | -22%
CCCn1c(=O)[nH]c(=O)c2c1nc(-c1ccc(OC)c(Br)c1)n2CCOC | 7.9µM* | -8 | 2%[46.1 µM] | -11%
O=C(NCc1ccc2[nH]c3c(c2c1)CCCC3)c1ccc(S(=O)(=O)N2CCCC2)cc1 | u | -79* | -4% | 0%
Cc1cc2oc(=O)cc(C)c2cc1NC(=O)CCC(=O)O | -9% | 5 | 18% | x
